Where “and” joins values, the source holds several entries; their conditions need not be identical. Identical values can stand only once. In all, about 350,000 compounds went through this assay and about 600 (0.17%) were called active.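 Rule for the calls: active = every replicate shows inhibition of at least 40%; inconclusive = mean inhibition at least 40% but some replicate below; inactive = the rest.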 Many of the other results were omitted from the sample, so actives are more common in it than they were.

This test is described as follows: compounds lowering acetylated PGC1a in cells – cell-based, U2OS, AlphaScreen, inhibitor mode, primary screen (AID 651687).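 Note: 0% = neutral control wells and 100% = positive control wells.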 The conditions noted are these: U2OS PGC1a acetylation, AlphaScreen anti-acetyl-lysine; at 15.6 µM; active compounds read high; with virally co-expressed GCN5 acetyltransferase.
For the compound `C[C@H](CO)N1C[C@H](C)[C@@H](CN(C)S(=O)(=O)c2cccs2)OCc2ccccc2-c2ccccc2C1=O`, the inhibition is -0.156% (inactive). Next, `CCS(=O)(=O)NCC[C@H]1CC[C@@H](NC(=O)Nc2cc(Cl)cc(Cl)c2)[C@@H](CO)O1`: -5.94% (inactive); `O=C(N/N=C\c1cc2c(cc1Cl)OCO2)c1ccc(Br)s1`: -10.7% (inactive); `CCOC(=O)c1ccc2[nH]c3c(c2c1)CCCC3NC=O` (stereo unspecified): 5% (inactive). Then `N#Cc1ccc(-c2ccc3c(c2)[C@H]2[C@H](CCN2Cc2ccc4c(c2)OCO4)[C@@H](CO)N3)cc1`, with -7% (inactive); and `CO[C@@H]1CN(C)C(=O)c2cc(NC(=O)c3ccccc3F)ccc2OC[C@H](C)NC[C@@H]1C`, with -5.95% (inactive); and `Cc1ccc(S(=O)(=O)Nc2ccc3c(c2)C(=O)N([C@@H](C)CO)C[C@H](C)[C@@H](CN(C)Cc2ccc4c(c2)OCO4)O3)cc1`, with 1.59% (inactive).

With `CC/C(=N\NC(=O)c1ccccc1Cl)c1ccc(Br)s1`, the inhibition is 82.8% (active). Then `COc1ccc(N2CCC(N3CCN(C)C(CCO)C3)CC2)cc1` (stereo unspecified), with 0.824% (inactive); and `COc1ccc2c3c([nH]c2c1)[C@H](CO)N(Cc1ccccc1OC)CC31CCN(S(=O)(=O)c2ccccc2)CC1`, with 8.15% (inactive). Then `CCCN1C[C@@H](C)[C@@H](OC)CN(C)C(=O)c2cc(NC(=O)C3CCC3)ccc2OC[C@H]1C`, with -10.1% (inactive). For the compound `O=C(C[C@H]1C=C[C@H](NC(=O)c2cnccn2)[C@@H](CO)O1)NCc1ccccc1F`, the inhibition is -5.81% (inactive). Then `COc1ccc(NC(=O)N2CC[C@@H]3[C@@H](CO)N(C)c4ccc(-c5cccc(F)c5)cc4[C@@H]32)cc1`, with 10.2% (inactive); and `CN(C)Cc1cn(CC[C@H]2CC[C@@H](NS(=O)(=O)c3ccccc3)[C@H](CO)O2)nn1`, with -1.22% (inactive); and `C[C@H](CO)N1C[C@H](C)[C@H](CN(C)Cc2ccccn2)Oc2ncc(C#CCc3ccccc3)cc2C1=O`, with -0.518% (inactive).

As to `C[C@@H]1CN([C@H](C)CO)C(=O)c2cc(C#Cc3cccc(F)c3)cnc2O[C@H]1CN(C)Cc1ccccn1`, the inhibition is -11.1% (inactive). Next, `CCNC(=O)Nc1ccc2c(c1)C(=O)N(C)[C@@H]1CC[C@@H](CC(=O)NC3CCCCC3)O[C@H]1CO2`: 1.93% (inactive). Next, `COc1ccccc1S(=O)(=O)N[C@@H]1C=C[C@H](CC(=O)N2CCN(C)CC2)O[C@@H]1CO`: 6.82% (inactive). With `CCOC(=O)c1ccc2[nH]c(C)c(CN3CCN(C)CC3)c(=O)c2c1`, the inhibition is 59.3% (active). Then `O=C(Cc1ccccc1)N1CC[C@H]2[C@H](CO)Nc3ccc(-c4ccccc4F)cc3[C@H]21`, with -17.2% (inactive); and `CO[C@@H]1CN(C)C(=O)c2ccc(NS(=O)(=O)c3c(C)noc3C)cc2OC[C@H](C)NC[C@@H]1C`, with 14.4% (inactive); and `COc1ccc(S(=O)(=O)N(C)C[C@H]2Oc3ccc(NS(C)(=O)=O)cc3C(=O)N([C@H](C)CO)C[C@H]2C)cc1`, with -5.85% (inactive). Then `C[C@@H]1CN([C@H](C)CO)C(=O)c2cc(NC(=O)C3CCCCC3)ccc2O[C@@H](C)CCCCO[C@H]1CN(C)S(C)(=O)=O`, with 6.77% (inactive).

Take `C/C=C/c1ccc([C@H]2[C@H]3CN(S(=O)(=O)c4ccccc4)CCCCN3[C@H]2CO)cc1`: the inhibition is -5.04% (inactive).

As for `CO[C@@H]1CN(C)C(=O)c2cc(NC(=O)Nc3cccc(Cl)c3)ccc2OC[C@@H](C)N(C)C[C@@H]1C`, the inhibition was 7.96% (inactive).

For `O=C(C[C@@H]1C[C@@H]2c3cc(NC(=O)Nc4ccccc4F)ccc3O[C@@H]2[C@@H](CO)O1)NCCc1ccccc1`, the inhibition was 9.83% (inactive).

For the compound `C[C@@H]1CN([C@@H](C)CO)C(=O)c2cccc(NC(=O)c3ccc(-c4nccs4)cc3)c2O[C@H]1CN(C)C(=O)Nc1ccccc1`, the inhibition is -1.84% (inactive). Next, `CCCNC(=O)C[C@H]1CC[C@@H]2[C@H](COC[C@H](O)CN2CC2CCCCC2)O1`: -2.1% (inactive); `CN1C(=O)c2cc(NC(=O)C3CCOCC3)ccc2OC[C@@H]2O[C@@H](CC(=O)NCC3CC3)CC[C@@H]21`: 4.15% (inactive).

Turning to `O=C(c1cccnc1)N1C[C@H]2[C@@H](c3ccccc31)[C@H](CO)N2C(=O)C1CC1`, the inhibition is 8.96% (inactive). Next, `COc1ccc(S(=O)(=O)N(C)C[C@@H]2Oc3ccc(NC(=O)Cc4cn(C)c5ccccc45)cc3C(=O)N([C@H](C)CO)C[C@H]2C)cc1`: -8.14% (inactive); `O=C(C[C@@H]1CC[C@@H](NS(=O)(=O)c2ccccc2)[C@H](CO)O1)NCc1ccc(Cl)c(Cl)c1`: -0.169% (inactive). Next, `N#CC1=C(N)Oc2cc(N)ccc2C1c1ccccc1` (stereo unspecified): -1.66% (inactive); `C[C@@H]1CN([C@@H](C)CO)C(=O)c2cc(NC(=O)c3ccncc3)ccc2O[C@@H]1CN(C)S(C)(=O)=O`: 6.79% (inactive).

With `COc1ccc(C#Cc2ccc([C@H]3[C@@H](CO)N4CCCCN(S(=O)(=O)c5cn(C)cn5)C[C@H]34)cc2)cc1`, the inhibition was -2.67% (inactive). On to `CN1/C(=C\C(=O)c2oc3ccccc3c2N)C(C)(C)c2ccccc21`, for which the inhibition was 86.9% (active). Then `C[C@@H](NC(=O)C[C@H]1CC[C@H]2[C@@H](COC[C@@H](O)CN2C(=O)Nc2ccccc2)O1)c1ccccc1`, with 6.72% (inactive); and `COCC(=O)N1CC2(CN(C(=O)c3cccnc3)C2)c2c([nH]c3cc(OC)ccc23)[C@H]1CO`, with 3.03% (inactive); and `Cc1[nH]c2ccc(C(=O)N3CCN(C)CC3)cc2c1C`, with 1.27% (inactive). Next, `CN1CCN(C(=O)C[C@H]2CC[C@H]3[C@@H](COC[C@H](O)CN3CC3CCOCC3)O2)CC1`: 0.0455% (inactive). Next, `CN(C)C(=O)c1ccc(-c2ccc(C3[C@@H]4CN(C(=O)Nc5ccccc5)C[C@H]3N4)cc2)cc1` (stereo partly specified): -6.33% (inactive). Consider `COCC(=O)N1CC(=O)N2[C@H](C1)[C@@H](c1ccc(C#Cc3cccc(OC)c3)cc1)[C@@H]2CO`, for which the inhibition was -0.955% (inactive). Next, `O=C(C[C@@H]1C[C@@H]2c3cc(NC(=O)c4ccc5c(c4)OCO5)ccc3O[C@@H]2[C@H](CO)O1)NCCc1ccccc1`: -4.93% (inactive); `C[C@@H](O)C#Cc1ccc([C@H]2[C@H](CO)N3CCCCN(C(=O)c4ccc(F)cc4)C[C@@H]23)cc1`: -2.34% (inactive). Consider `Cc1ccc(C)n1NC(=O)c1ccc([N+](=O)[O-])cc1`, for which the inhibition is 2.46% (inactive). On to `COc1ccc(C(N)c2csc(NC(=O)Nc3cccc(C(F)(F)F)c3)n2)cc1` (stereo unspecified), for which the inhibition was -29.2% (inactive). Next, `COc1ccc(NC(=O)N2CC(=O)N3[C@H](CO)[C@@H](c4ccc(-c5ccc(C)cc5)cc4)[C@H]3C2)cc1`: 5.16% (inactive); `Cc1nc2ccccc2n1CC(=O)N/N=C/c1cccs1`: 0.244% (inactive).

On to `COc1cc(NC(=O)c2cncc(-c3ccc(C#N)cc3)c2)cc(C(=O)Nc2cccc(C(F)(F)F)c2)c1`, for which the inhibition is 4.55% (inactive) and 7.38% (inactive). Regarding `C[C@@H]1CN([C@H](C)CO)S(=O)(=O)c2ccc(C#CC3CCCC3)cc2O[C@@H]1CN(C)Cc1cccnc1`, the inhibition is -39.6% (inactive).

Take `C[C@H](CO)N1C[C@H](C)[C@@H](CN(C)C(=O)Cc2ccccn2)Oc2cc(-c3cccc(C(=O)N(C)C)c3)ccc2S1(=O)=O`: the inhibition was 0.377% (inactive). Next, `C[C@@H]1CN([C@H](C)CO)C(=O)c2cc(NC(=O)Nc3ccc(F)cc3)ccc2O[C@@H](C)CCCCO[C@@H]1CN(C)S(=O)(=O)c1cn(C)cn1`: -2.5% (inactive). Consider `CCC(=O)N(C)C[C@H]1Oc2cc(-c3ccc(C)cc3)ccc2S(=O)(=O)N([C@@H](C)CO)C[C@H]1C`, for which the inhibition was -11.2% (inactive). For the compound `COc1ccccc1N1CCC(N2CCN(CC(C)(C)C)C(CCO)C2)CC1` (stereo unspecified), the inhibition is 10.6% (inactive).

With `COc1cccc(-c2cn(CC[C@@H]3CC[C@@H](NC(C)=O)[C@@H](CO)O3)nn2)c1`, the inhibition is 22.5% (inactive). Next, `C[C@@H]1CN([C@H](C)CO)C(=O)Cc2cc(NC(=O)Cn3cnnn3)ccc2O[C@H]1CN(C)CC1CCCCC1`: -7.22% (inactive).

As for `CC(C)NC(=O)Nc1ccc2c(c1)C(=O)N([C@@H](C)CO)C[C@H](C)[C@H](CN(C)S(=O)(=O)c1ccc(Cl)cc1)OCCCC[C@H](C)O2`, the inhibition was -18.6% (inactive). Then `N[C@@H](Cc1ccccc1)C(=O)N1CCOCC1`, with -8.48% (inactive); and `COc1ccc(NC(=O)/C(Cl)=C(/Cl)S(=O)Cc2ccc(C)cc2)cn1` (stereo unspecified), with 69.3% (active); and `CNC[C@H]1Oc2cc(C#CC3CCCC3)ccc2S(=O)(=O)N([C@H](C)CO)C[C@@H]1C`, with -10.8% (inactive). On to `C[C@@H]1CN([C@@H](C)CO)C(=O)c2cc(NC(=O)CCCCCC(=O)Nc3ccccc3N)ccc2O[C@@H](C)CCCCO[C@@H]1CN(C)CC1CCCCC1`, for which the inhibition was 3.98% (inactive). Next, `O=C(C[C@@H]1CC[C@H](NC(=O)Nc2ccc3c(c2)OCO3)[C@H](CO)O1)NCc1ccccc1`: 2.06% (inactive). In the case of `Cc1ccc(S(=O)(=O)Nc2ccc3c(c2)C(=O)N([C@H](C)CO)C[C@@H](C)[C@H](CN(C)Cc2ccccc2)O3)cc1`, the inhibition was -12.1% (inactive).

With `COc1ccc(-c2ccc3c(c2)[C@@H]2[C@@H](CCN2C(=O)c2cccc(F)c2)[C@H](CO)N3)cc1`, the inhibition is 6.58% (inactive). Next, `S=C1NC(c2ccccc2)=NCN1c1ccc(Br)cc1`: 80.9% (active); `CO[C@@H]1CN(C)C(=O)c2ccc(NC(=O)NC(C)C)cc2OC[C@H](C)N(Cc2ccc(-c3ccccn3)cc2)C[C@H]1C`: -3.93% (inactive).
